{"source": "PubChem BioAssay (NCATS)", "note": "Several values for one entry are separate records, joined by “and”; a condition that tells them apart may be missing. Equal entries are not always repeated."}
{"experiment": "High-throughput drug toxicity screening in the BPDCN cell line Gen2.2 (AID 1224824);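 further: cells exposed to compounds for 48 h before reading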", "conditions": "Gen2.2 BPDCN cells; at 45.8 µM (top of the series) unless noted", "outline": "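Seed 500 exponentially growing Gen2.2 cells/well; add compounds by pin tool; incubate 48 h, 37 °C, 5% CO2; add CellTiter-Glo, 15 min RT; read luminescence. % activity vs DMSO (100%) and bortezomib (0%).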"}
{"smiles": "CCOC(=O)N1CCC(=C2c3ccc(Cl)cc3CCc3cccnc32)CC1", "cell viability, % of control (lower = more cytotoxic)": "186%"}
{"smiles": "Cc1cn[nH]c1", "cell viability, % of control (lower = more cytotoxic)": "120%"}
{"smiles": "CN(C)c1ccc(C2Nc3ccc4ccccc4c3C3=C2C(=O)CC(C)(C)C3)cc1Br", "note": "(configuration not stated)", "cell viability, % of control (lower = more cytotoxic)": "119%"}
{"smiles": "c1ccc(-c2nn3c(c2-c2ccnc4cc(OCCN5CCOCC5)ccc24)CCC3)nc1", "cell viability, % of control (lower = more cytotoxic)": "857%"}
{"smiles": "CC(=O)Oc1ccccc1C(=O)O", "cell viability, % of control (lower = more cytotoxic)": "125%"}
{"smiles": "CC(C[N+](C)(C)C)OC(N)=O", "note": "(configuration not stated)", "cell viability, % of control (lower = more cytotoxic)": "120%"}
{"smiles": "N[C@@H]1CONC1=O", "cell viability, % of control (lower = more cytotoxic)": "150%"}
{"smiles": "Nc1cccc(S(=O)(=O)N2CCCN(S(=O)(=O)c3ccc4c(c3)OCCO4)CC2)c1", "cell viability, % of control (lower = more cytotoxic)": "162%"}
{"smiles": "CC(C=CC1=C(C)CCCC1(C)C)=CC=CC(C)=CC(=O)O", "cell viability, % of control (lower = more cytotoxic)": "49.1% and 83.4%"}
{"smiles": "O=C1CCCC2=C1C(c1[nH]ncc1Cl)N=C(Nc1nc3ccccc3o1)N2", "note": "(configuration not stated)", "cell viability, % of control (lower = more cytotoxic)": "73.8%"}
{"smiles": "COCCNCCCn1c(C(=O)CF)c(-c2ccc(C)cc2)c2c(N)ncnc21", "cell viability, % of control (lower = more cytotoxic)": "77.9%"}
{"smiles": "COc1ccc([C@@H]2CC(=O)c3c(O)cc(O[C@@H]4O[C@H](CO[C@@H]5O[C@@H](C)[C@H](O)[C@@H](O)[C@@H]5O)[C@@H](O)[C@H](O)[C@@H]4O)cc3O2)cc1O", "cell viability, % of control (lower = more cytotoxic)": "52.6% and 176%"}
{"smiles": "Cc1ccccc1C(C(=O)NC1CCCC1)N(C(=O)Cn1cnc2ccccc21)c1cccc(F)c1", "note": "(configuration not stated)", "cell viability, % of control (lower = more cytotoxic)": "30.2%"}
{"smiles": "Cc1ccc(N(CC2=NCCN2)c2cccc(O)c2)cc1", "cell viability, % of control (lower = more cytotoxic)": "80.5%"}
{"smiles": "NC(=O)c1cnccn1", "cell viability, % of control (lower = more cytotoxic)": "146%"}
{"smiles": "CCn1c(-c2nonc2N)nc2c(C#CC(C)(C)O)ncc(OC[C@H]3CCCNC3)c21", "cell viability, % of control (lower = more cytotoxic)": "64.9%"}
{"smiles": "CN[C@@H](C)C(=O)N[C@H]1CCCC[C@H]2CC[C@@H](C(=O)N[C@@H](c3ccccc3)c3cn(CCCCc4ccc(CCCCn5cc([C@@H](NC(=O)[C@@H]6CC[C@@H]7CCCC[C@H](NC(=O)[C@H](C)NC)C(=O)N76)c6ccccc6)nn5)cc4)nn3)N2C1=O", "cell viability, % of control (lower = more cytotoxic)": "28%"}
{"smiles": "C1COC(NC(C2CC2)C2CC2)=N1", "cell viability, % of control (lower = more cytotoxic)": "33.1%"}
{"smiles": "CCOc1ccc(Cc2cc([C@@H]3O[C@H](CO)[C@@H](O)[C@H](O)[C@@H]3O)ccc2Cl)cc1", "cell viability, % of control (lower = more cytotoxic)": "55.1%"}
{"smiles": "Cn1cc(-c2ccc3nnc(C(F)(F)c4ccc5ncccc5c4)n3n2)cn1", "cell viability, % of control (lower = more cytotoxic)": "55.7%"}
{"smiles": "Cc1ccc(NC(=O)c2cccc(C(C)(C)C#N)c2)cc1Nc1ccc2ncn(C)c(=O)c2c1", "cell viability, % of control (lower = more cytotoxic)": "8.79%"}
{"smiles": "CN(C)c1ccc(Nc2nc(N)n(C(=O)c3c(F)cccc3F)n2)cc1", "cell viability, % of control (lower = more cytotoxic)": "73.4%"}
{"smiles": "NC[C@H](O)c1ccc(O)c(O)c1", "cell viability, % of control (lower = more cytotoxic)": "132%"}
{"smiles": "CC(C)(C)OC(=O)CN(Cc1ccc(Cl)cc1)Cc1ccc([N+](=O)[O-])s1", "cell viability, % of control (lower = more cytotoxic)": "18.4%"}
{"smiles": "O=C(NOC[C@H](O)CO)c1ccc(F)c(F)c1Nc1ccc(I)cc1F", "cell viability, % of control (lower = more cytotoxic)": "14.5%"}
{"smiles": "COc1cc(Oc2ccnc3cc(OC)c(OC)cc23)ccc1NC(=O)NC(C)c1nccs1", "note": "(configuration not stated)", "cell viability, % of control (lower = more cytotoxic)": "98.9%"}
{"smiles": "CCCc1nc2c(C)cc(-c3nc4ccccc4n3C)cc2n1Cc1ccc(-c2ccccc2C(=O)O)cc1", "cell viability, % of control (lower = more cytotoxic)": "126%"}
{"smiles": "NCCc1ccc(O)c(O)c1", "cell viability, % of control (lower = more cytotoxic)": "14.2%"}
{"smiles": "OC(CCN1CCCCC1)(c1ccccc1)C1CC2C=CC1C2", "note": "(configuration not stated)", "cell viability, % of control (lower = more cytotoxic)": "127%"}
{"smiles": "Nc1ccc(S(=O)(=O)Nc2ccnn2-c2ccccc2)cc1", "cell viability, % of control (lower = more cytotoxic)": "153%"}
{"smiles": "COc1ccc(-c2ccc3c(N4CCOC[C@H]4C)nc(N4CCOC[C@H]4C)nc3n2)cc1CO", "cell viability, % of control (lower = more cytotoxic)": "11.3%"}
{"smiles": "COc1cc(Nc2ncc3c(n2)-c2ccc(Cl)cc2C(c2c(F)cccc2OC)=NC3)ccc1C(=O)O", "cell viability, % of control (lower = more cytotoxic)": "24.8%"}
{"smiles": "O=C(c1cc(Cc2n[nH]c(=O)c3ccccc23)ccc1F)N1CCN(C(=O)C2CC2)CC1", "cell viability, % of control (lower = more cytotoxic)": "71.5%"}
{"smiles": "CCOc1cc(C=C2C(=O)N(c3ccccc3)N=C2C)cc(Cl)c1OCC(=O)OC", "cell viability, % of control (lower = more cytotoxic)": "14.1%"}
{"smiles": "CC(C)(C)NCC(O)c1ccc(O)c(CO)c1", "note": "(configuration not stated)", "cell viability, % of control (lower = more cytotoxic)": "76%"}
{"smiles": "Cn1cnc2c(F)c(Nc3ccc(Br)cc3Cl)c(C(=O)NOCCO)cc21", "cell viability, % of control (lower = more cytotoxic)": "4.9%"}
{"experiment": "High-throughput drug toxicity screening in the BPDCN cell line Cal-1 (AID 1224825)", "conditions": "Cal-1 BPDCN cell viability, qHTS; at 45.8 µM (top of the series) unless noted", "outline": "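500 Cal-1 cells/well, RPMI + glutamine + 10% FBS (phenol red-free); cpd added by pin tool; 48 h, 37C, 5% CO2; CTG 15 min RT, lumi read. Normalised: DMSO 100%, bortezomib 9.2 uM 0%.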"}
{"smiles": "CCOC(=O)N1CCC(=C2c3ccc(Cl)cc3CCc3cccnc32)CC1", "viability (% of control)": "87.3%"}
{"smiles": "Cc1cn[nH]c1", "viability (% of control)": "55.7%"}
{"smiles": "CN(C)c1ccc(C2Nc3ccc4ccccc4c3C3=C2C(=O)CC(C)(C)C3)cc1Br", "note": "(configuration not stated)", "viability (% of control)": "111%"}
{"smiles": "c1ccc(-c2nn3c(c2-c2ccnc4cc(OCCN5CCOCC5)ccc24)CCC3)nc1", "viability (% of control)": "73.1%"}
{"smiles": "CC(=O)Oc1ccccc1C(=O)O", "viability (% of control)": "135%"}
{"smiles": "CC(C[N+](C)(C)C)OC(N)=O", "note": "(configuration not stated)", "viability (% of control)": "120%"}
{"smiles": "N[C@@H]1CONC1=O", "viability (% of control)": "97.9%"}
{"smiles": "Nc1cccc(S(=O)(=O)N2CCCN(S(=O)(=O)c3ccc4c(c3)OCCO4)CC2)c1", "viability (% of control)": "104%"}
{"smiles": "CC(C=CC1=C(C)CCCC1(C)C)=CC=CC(C)=CC(=O)O", "viability (% of control)": "39.4% and 7.95%"}
{"smiles": "O=C1CCCC2=C1C(c1[nH]ncc1Cl)N=C(Nc1nc3ccccc3o1)N2", "note": "(configuration not stated)", "viability (% of control)": "82.3%"}
{"smiles": "COCCNCCCn1c(C(=O)CF)c(-c2ccc(C)cc2)c2c(N)ncnc21", "viability (% of control)": "85.7%"}
{"smiles": "COc1ccc([C@@H]2CC(=O)c3c(O)cc(O[C@@H]4O[C@H](CO[C@@H]5O[C@@H](C)[C@H](O)[C@@H](O)[C@@H]5O)[C@@H](O)[C@H](O)[C@@H]4O)cc3O2)cc1O", "viability (% of control)": "54.1% and 116%"}
{"smiles": "Cc1ccccc1C(C(=O)NC1CCCC1)N(C(=O)Cn1cnc2ccccc21)c1cccc(F)c1", "note": "(configuration not stated)", "viability (% of control)": "102%"}
{"smiles": "Cc1ccc(N(CC2=NCCN2)c2cccc(O)c2)cc1", "viability (% of control)": "22.6%"}
{"smiles": "NC(=O)c1cnccn1", "viability (% of control)": "118%"}
{"smiles": "CCn1c(-c2nonc2N)nc2c(C#CC(C)(C)O)ncc(OC[C@H]3CCCNC3)c21", "viability (% of control)": "8.62%"}
{"smiles": "CN[C@@H](C)C(=O)N[C@H]1CCCC[C@H]2CC[C@@H](C(=O)N[C@@H](c3ccccc3)c3cn(CCCCc4ccc(CCCCn5cc([C@@H](NC(=O)[C@@H]6CC[C@@H]7CCCC[C@H](NC(=O)[C@H](C)NC)C(=O)N76)c6ccccc6)nn5)cc4)nn3)N2C1=O", "viability (% of control)": "1.94%"}
{"smiles": "C1COC(NC(C2CC2)C2CC2)=N1", "viability (% of control)": "53.6%"}
{"smiles": "CCOc1ccc(Cc2cc([C@@H]3O[C@H](CO)[C@@H](O)[C@H](O)[C@@H]3O)ccc2Cl)cc1", "viability (% of control)": "19.9%"}
{"smiles": "Cn1cc(-c2ccc3nnc(C(F)(F)c4ccc5ncccc5c4)n3n2)cn1", "viability (% of control)": "64.2%"}
{"smiles": "Cc1ccc(NC(=O)c2cccc(C(C)(C)C#N)c2)cc1Nc1ccc2ncn(C)c(=O)c2c1", "viability (% of control)": "14%"}
{"smiles": "CN(C)c1ccc(Nc2nc(N)n(C(=O)c3c(F)cccc3F)n2)cc1", "viability (% of control)": "14.1%"}
{"smiles": "NC[C@H](O)c1ccc(O)c(O)c1", "viability (% of control)": "96.3%"}
{"smiles": "CC(C)(C)OC(=O)CN(Cc1ccc(Cl)cc1)Cc1ccc([N+](=O)[O-])s1", "viability (% of control)": "30.5%"}
{"smiles": "O=C(NOC[C@H](O)CO)c1ccc(F)c(F)c1Nc1ccc(I)cc1F", "viability (% of control)": "41.6%"}
{"smiles": "COc1cc(Oc2ccnc3cc(OC)c(OC)cc23)ccc1NC(=O)NC(C)c1nccs1", "note": "(configuration not stated)", "viability (% of control)": "32.2%"}
{"smiles": "CCCc1nc2c(C)cc(-c3nc4ccccc4n3C)cc2n1Cc1ccc(-c2ccccc2C(=O)O)cc1", "viability (% of control)": "103%"}
{"smiles": "NCCc1ccc(O)c(O)c1", "viability (% of control)": "25%"}
{"smiles": "OC(CCN1CCCCC1)(c1ccccc1)C1CC2C=CC1C2", "note": "(configuration not stated)", "viability (% of control)": "107%"}
{"smiles": "Nc1ccc(S(=O)(=O)Nc2ccnn2-c2ccccc2)cc1", "viability (% of control)": "115%"}
{"smiles": "COc1ccc(-c2ccc3c(N4CCOC[C@H]4C)nc(N4CCOC[C@H]4C)nc3n2)cc1CO", "viability (% of control)": "22%"}
{"smiles": "COc1cc(Nc2ncc3c(n2)-c2ccc(Cl)cc2C(c2c(F)cccc2OC)=NC3)ccc1C(=O)O", "viability (% of control)": "28.7%"}
{"smiles": "O=C(c1cc(Cc2n[nH]c(=O)c3ccccc23)ccc1F)N1CCN(C(=O)C2CC2)CC1", "viability (% of control)": "45.4%"}
{"smiles": "CCOc1cc(C=C2C(=O)N(c3ccccc3)N=C2C)cc(Cl)c1OCC(=O)OC", "viability (% of control)": "61.6%"}
{"smiles": "CC(C)(C)NCC(O)c1ccc(O)c(CO)c1", "note": "(configuration not stated)", "viability (% of control)": "113%"}
{"smiles": "Cn1cnc2c(F)c(Nc3ccc(Br)cc3Cl)c(C(=O)NOCCO)cc21", "viability (% of control)": "23.1%"}
